Cycloheximide cs: affects cycloheximide protein synthesis inhibition readout, counter-screen | cell reporter, cycloheximide protein synthesis inhibition counterscreen | max response, % | actives 12% (n = 300,000); in the data active means max response mostly above about 13%, no sharp cut-off; inactive means mostly below about 14%; further: read at 38.3 µM for the half of the compounds with a filed dose; 0% is about no effect
SARS PLpro yeast: SARS-CoV PLP inhibition in yeast; AID 485353; S. cerevisiae expressing SARS-CoV PLpro, growth rescue; actives 0.19% (n = 330,000); Potency, µM (titrated, usually from 32.9 µM), inactives show top-dose activity, positive = growth rescue, most hits filed as activators; calls by dose curve; further: potency means the concentration at half of the fitted maximal effect; 0% is about no effect; nearly all actives have a fitted effect of over 55% in size
AmpC inh detg: blocks E. coli AmpC beta-lactamase in detergent assay; P00811; AmpC hydrolysis of nitrocefin, absorbance 480 nm, 0.01% Triton; Potency, µM (titrated, usually from 114 µM), inactives show at the highest dose activity change, negative = inhibition, usual class: inhibitors; actives 0.041% (n = 370,000);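 further: potency means the concentration at half of the fitted maximal effect; 0% = no-compound wells and -100% = no-enzyme wells; nearly all actives have a fitted effect of over 25% in size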
Target sequence (P00811 whole entry, looked up): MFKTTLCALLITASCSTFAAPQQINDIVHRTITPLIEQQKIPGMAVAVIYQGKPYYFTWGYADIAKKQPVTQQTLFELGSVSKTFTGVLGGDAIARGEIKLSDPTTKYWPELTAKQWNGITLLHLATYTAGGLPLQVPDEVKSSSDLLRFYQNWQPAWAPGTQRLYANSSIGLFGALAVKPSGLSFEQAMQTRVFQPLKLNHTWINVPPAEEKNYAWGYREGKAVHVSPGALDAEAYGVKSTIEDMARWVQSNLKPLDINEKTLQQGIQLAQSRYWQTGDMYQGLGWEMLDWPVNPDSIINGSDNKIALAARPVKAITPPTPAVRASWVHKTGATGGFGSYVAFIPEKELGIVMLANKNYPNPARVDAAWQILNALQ
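AmpC (5.3 nM in the dispensed reagent) in 20 mM phosphate pH 7.0 with 0.01% (detergent screen) or 0.0001% Triton X-100 was preincubated with compounds for 15 min at room temperature. Nitrocefin was then added from an 800 uM solution, and hydrolysis was followed at 480 nm.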
AMA1 RON2 block: disrupts binding of P. falciparum AMA1 to RON2 | AlphaScreen AMA1-biotinylated RON2 peptide binding | Potency, µM (top dose mostly 58.2 µM), without a hit: at the highest dose activity change, negative = inhibition, usual class: inhibitors | actives 0.2% (n = 360,000);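 further: potency means the concentration at half of the fitted maximal effect; 0% = vehicle wells and -100% = peptide control; nearly all actives have a fitted effect of over 45% in size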
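AMA1 (3D7) with his tag at 25 nM final met compounds first, then biotinylated RON2 peptide at 25 nM; detection used donor plus acceptor beads, 10 µg/mL apiece, read by AlphaScreen after 30 min at room temperature.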
Shiga toxin inh: inhibitors of Shiga toxin in Vero cells | actives 9.2% (n = 290,000) | inhibition, % at 38.7 µM | Vero cells, Shiga toxin protein synthesis inhibition reporter | AID 2315; in the data active means inhibition mostly above about 28%, no sharp cut-off; inactive means mostly below about 43%; further: 0% is about no effect
AmpC no deterg: blocks E. coli AmpC beta-lactamase in detergent-free assay | P00811 | AmpC nitrocefin hydrolysis, absorbance 480 nm, 0.0001% Triton | Potency, µM (titrated, usually from 57.1 µM), for the others: top-dose activity change, negative = inhibition, usual class: inhibitors | actives 0.52% (n = 330,000) | AID 485341;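 further: potency means the concentration at half of the fitted maximal effect; plate controls were no compound for no effect and no enzyme for full effect; nearly all actives have a fitted effect of over 20% in size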
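20 mM phosphate pH 7.0 + 0.01% (detergent screen) or 0.0001% Triton X-100; 5.3 nM AmpC reagent; cpd preinc 15 min RT; nitrocefin (800 uM stock) to start; A480 q20 s × 4 min; Activity was normalised to no-enzyme and no-compound control wells.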
Active calls of the source: *; ? = inconclusive; / = not tested or not shown; + = active, no number; [ ] = dose if it differs, or a comment. Only a selection was taken, and hits are over-represented in it overall. Unless noted, the call rests on the fitted dose curve; in most records, active means well fitted curve in the direction sought with a large enough effect; inconclusive means small, poorly fitted or top-dose-only effect, or another doubt; inactive means no such curve, though single readings can be large; an effect the other way counts as inactive or inconclusive.

SMILES | Cycloheximide cs | SARS PLpro yeast | AmpC inh detg | AMA1 RON2 block | Shiga toxin inh | AmpC no deterg
O=C(NC(=S)Nc1ccccc1N1CCCCC1)c1ccco1 | -1 | -29% | ? | -6% | -4 | -38%
COc1ccc(-c2cc(C(N)=O)nc(N3CCCCCC3)n2)cc1 | -3 | -7% | ? | 4% | 0 | -21%
O=c1c(Cl)c(Cl)cnn1Cc1ccccc1Cl | -13 | -48% | 13% | 2% | -26 | -16%
CCOc1ccc(Cl)cc1CSc1n[nH]c(CC)n1 | -3 | -7% | -2% | -1% | 2 | -19%
c1cc(CNc2ccc3c(c2)OCCO3)ccn1 | 53* | 1% | 4% | 9% | 83* | -25%
c1ccc(-n2ncc3c(NCc4cccnc4)ncnc32)cc1 | 20* | -10% | -4% | -1% | 67 | -36%
COc1ccc2c(c1)[nH]c1c(=O)n(/N=C/c3ccc(OC)c(COc4ccccn4)c3)cnc12 | 6 | 8% | -4% | 11% | 67* | 29%
CCOc1ccc(NC(=S)NCc2ccco2)cc1 | 15 | 6% | 1% | -11% | 36 | -25%
O=C(c1ccco1)N1CCCC(c2nc(-c3ccc(S(=O)(=O)NCc4ccccc4)cc3)no2)C1 (centres undefined) | 10 | 15% | -3% | -8% | + | -40%
Cc1cc(C)c(C#N)c(SCc2nnc(-c3ccccc3)o2)n1 | 40* | -20% | -6% | 7% | 92* | -6%
COCCNC(=O)Nc1ccc2nc(-c3cccs3)c(-c3cccs3)nc2c1 | -1 | 0%[6.58 µM] | 0% | 23% | -10 | 68%
CC(CN1CCOCC1)OC(=O)c1ccccc1Br (centres undefined) | 25* | 3% | 7% | -3% | 46 | -23%
O=C(Nc1cccc(S(=O)(=O)Nc2ccccc2F)c1)c1ccc2ccccc2n1 | 8 | 0% | -5% | -10% | 27 | -34%
COc1ccccc1Nc1nc(N)nc(CCl)n1 | 21* | -1% | -1% | 36% | 39* | -2%
COc1cc(OC)c(OC)cc1/C=N/n1c(C)nc2ccccc2c1=O | -2 | -8% | -5% | -11% | 29 | 37%
CC(=O)c1ccc(NC(=O)COC(=O)c2ccccc2N=Nc2ccc(N(C)C)cc2)cc1 | 49* | 3% | 0% | 11µM* | 99* | 13%
O=C(NCCc1ccccc1)c1c[nH]c2c(F)cccc2c1=O | 23* | 1% | ? | 14% | 29* | -2%
c1ccc2c(c1)Nc1nccnc1S2 | 28* | -21% | -1% | 13% | 128* | -21%
O=C(CNC(=O)c1ccccc1F)NCCc1ccc(Cl)cc1Cl | 7 | 3% | -3% | 6% | 3 | 0%
Cc1ccc(CSc2nnc(-c3ccco3)o2)cc1 | 33* | -15% | 5% | 34% | 107* | -7%
COc1cc(C(=O)N/N=C/c2sc(=O)n(-c3ccccc3)c2Cl)cc(OC)c1OC | 19* | -24% | ? | 9% | 16 | 42%
O=C(N/N=C/c1ccc(O)c(O)c1)NC12CC3CC(CC(C3)C1)C2 | 3 | -1% | 0% | 6% | 5 | -41%
c1csc(CNc2ncnc3nc[nH]c23)c1 | 16* | 1% | 2% | 2% | 15 | -24%
O=C(COC(=O)c1ccccc1NC(=O)c1ccco1)NCCC1=CCCCC1 | 30* | -3% | ? | -1% | 108 | -23%
O=[N+]([O-])c1cccc(/C=C/c2ccc3cccc(O)c3n2)c1 | 35* | -2% | 2% | 88% | 107* | -22%
SMILES | Cycloheximide cs | SARS PLpro yeast | AmpC inh detg | AMA1 RON2 block | Shiga toxin inh | AmpC no deterg
O=C(N/N=C/c1sc(=O)n(-c2ccccc2)c1Cl)c1ccncc1 | 20* | 4% | -6% | 2% | 67* | -18%
Clc1ccc(-n2ncc3c(NCc4ccco4)ncnc32)cc1 | 2 | 4% | 3% | 20% | -10 | -29%
CC(C)CCN1CC(C(=O)NCCC2=CCCCC2)CC1=O (centres undefined) | 21* | -4% | ? | 1% | 66* | 28%
COc1cccc(-n2nnnc2SCC(=O)Nc2ccc3c(c2)OCCO3)c1 | -5 | -5% | ? | 14% | -19 | -16%
COc1cc(/C=N/NC(N)=O)cc([N+](=O)[O-])c1O | -1 | 1% | -5% | -13% | -3 | -9%
COc1cccc(CNc2ccc(F)c(Cl)c2)c1O | -3 | 6% | 6% | -10% | -7 | -19%
O=C(O)c1ccc(CSc2nnc(-c3ccco3)o2)cc1 | -6 | 4% | -15% | 12% | 6 | -16%
CN(C)S(=O)(=O)c1cccc(NC(=O)COC(=O)c2cccc(S(=O)(=O)N3CCc4ccccc4C3)c2)c1 | -2 | 15% | -10% | 8% | -11 | -22%
CN(C)CCNc1ncnc2c1cnn2-c1ccc(Cl)cc1 | 30* | -1% | -12% | 0% | 56 | 17%
O=C(NCCc1ccccc1)c1c(F)c(F)c(F)c(F)c1F | 11 | -4% | -7% | 17% | 33* | -8%
Brc1ccc(CSc2nnc(-c3ccco3)o2)cc1 | 63* | -36% | 1% | 24% | 69* | -12%
COc1ccc(-c2noc(C3CCCN(C(=O)CCc4ccccc4)C3)n2)cc1 (centres undefined) | 14* | -15% | 1% | -9% | 23 | 60%
O=C(Nc1cc(C(F)(F)F)ccc1N1CCOCC1)c1ccc2ccccc2n1 | 23* | -5% | ? | -10% | 76 | -32%
Cc1nc2ccc(NC(=O)c3ccc(Cl)s3)cc2s1 | 15 | -2% | ? | -8% | 77* | -6%
CCn1cnc2cc(NCc3ccc(N(C)C)cc3)ccc21 | 52* | 1% | -2% | ? | 154* | -11%
COC(=O)C(CC(=O)c1ccc(Cl)cc1)c1ccc(C)cc1 (centres undefined) | 20 | -40% | ? | 22% | + | -12%
Cc1nc(NCc2ccco2)c(C#N)c2c1COC(C)(C)C2 | -5 | -1% | -6% | -10% | -4 | -17%
Cc1ccccc1NC(=O)COC(=O)[C@@H]1CCCN1C(=O)c1cccs1 | / | -1% | / | -2% | / | -5%
O=C(NC(=S)NC(=O)c1ccccc1F)c1ccccc1F | 40* | -56% | ? | 40% | 73* | -20%
O=C(NC(=S)Nc1ccc(CN2CCOCC2)cc1)c1ccc2c(c1)OCCO2 | 31* | -7% | 3% | 18% | 88* | 172%
CN1CCN(CC#CCOc2ccc(Cl)cc2)CC1 | 21* | 2% | -1% | -21% | / | -7%
Cc1nc2ccccc2c(=O)n1/N=C/c1ccc([N+](=O)[O-])o1 | 34* | -7% | 1% | / | 56* | -24%
N#C/C(=C(/O)COC(=O)CCc1ccc(S(=O)(=O)N2CCOCC2)cc1)c1nc2ccccc2[nH]1 | 5 | -10% | 5% | 109% | 45 | -18%

Bioassay records: PubChem, National Center for Advancing Translational Sciences (NCATS)
